In all, about 5,500 compounds went through this assay and about 2,000 (36%) were called active. Another 18% or so got no clear call; they are omitted. No stated cut-off is given here; in the data, active means normalized growth mostly below about 0.91 (no sharp cut-off); inconclusive means no clear call, values can overlap the other calls; inactive means mostly above about 0.92. The list shows a part of the results.
Experiment: chemical genetic growth profiling, strain panel (AID 1159580);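 further: tested at 20 µM; growth read once vehicle control cultures reached saturation at 30 °C; 1 = growth at the plate median or of vehicle wells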
Details: S. cerevisiae deletion strains, growth OD
[1] = locus YDR150W, strain NUM1, stronger effect = lower value
[2] = locus YJR075W, strain HOC1, stronger effect = lower value
[3] = locus YMR263W, strain SAP30, stronger effect = lower value
[4] = locus YMR307W, strain GAS1, stronger effect = lower value
[5] = locus YNL128W, strain TEP1, stronger effect = lower value
[6] = locus YNL322C, strain KRE1, stronger effect = lower value

Measured: normalized growth

CC(=O)O[C@@H]1CC2C(C)(C)CCC[C@]2(C)C2CC[C@]3(C)C(=CC(=O)O[C@H]3c3ccoc3)[C@@]21C (some centres undefined)
inactive: locus YBR021W, strain FUR4, stronger effect = lower value 1.02 | locus YBR229C, strain ROT2, stronger effect = lower value 1.01 | locus YCL029C, strain bik1, stronger effect = lower value 1 | locus YDL035C, strain GPR1, stronger effect = lower value 1.02 | locus YDL074C, strain BRE1, stronger effect = lower value 1.01 | locus YDL101C, strain DUN1, stronger effect = lower value 1.01 | locus YDL185W, strain tfp1, stronger effect = lower value 1.01 | locus YDL192W, strain arf1, stronger effect = lower value 0.999 | locus YDR101C, strain arx1, stronger effect = lower value 1.01 | [1] 1.02 | locus YDR162C, strain NBP2, stronger effect = lower value 1 | locus YDR318W, strain mcm21, stronger effect = lower value 0.981 | locus YDR388W, stronger effect = lower value 1.01 | locus YDR502C, strain sam2, stronger effect = lower value 0.977 | locus YEL061C, strain CIN8, stronger effect = lower value 1.02 | locus YER110C, stronger effect = lower value 1.01 | locus YER155C, strain BEM2, stronger effect = lower value 1 | locus YER167W, strain BCK2, stronger effect = lower value 1.02 | locus YGL078C, strain dbp3, stronger effect = lower value 0.982 | locus YGL086W, strain mad1, stronger effect = lower value 0.984 | locus YGL248W, strain PDE1, stronger effect = lower value 1.01 | locus YGR135W, strain pre9, stronger effect = lower value 0.978 | locus YGR229C, strain SMI1, stronger effect = lower value 0.97 | locus YGR252W, strain gcn5, stronger effect = lower value 0.993 | locus YHR030C, strain SLT2, stronger effect = lower value 1.02 | locus YHR079C, strain IRE1 (second series), stronger effect = lower value 1 | locus YHR094C, strain hxt1, stronger effect = lower value 1 | locus YHR129C, strain ARP1, stronger effect = lower value 1.02 | locus YHR200W, strain rpn10, stronger effect = lower value 1.01 | locus YIL066C, strain RNR3, stronger effect = lower value 1.02 | locus YIL073C, strain SPO22, stronger effect = lower value 1.02 | locus YIL125W, strain kgd1, stronger effect = lower value 1 | locus YIR030C, strain dcg1, stronger effect = lower value 1 | locus YJL095W, strain BCK1, stronger effect = lower value 0.97 | locus YJL134W, strain LCB3, stronger effect = lower value 1.02 | locus YJL168C, strain set2, stronger effect = lower value 0.994 | locus YJL187C, strain SWE1 (second series), stronger effect = lower value 1 | locus YJR043C, strain POL32, stronger effect = lower value 1.05 | [2] 1.01 | locus YKL009W, strain mrt4, stronger effect = lower value 1.03 | locus YKL068W, stronger effect = lower value 0.989 | locus YKL085W, strain MDH1 (second series), stronger effect = lower value 1.01 | locus YKL085W, strain MDH1, stronger effect = lower value 1.01 | locus YKR001C, strain vps1, stronger effect = lower value 0.967 | locus YLR039C, strain RIC1, stronger effect = lower value 0.902 | locus YLR058C, strain SHM2, stronger effect = lower value 1.01 | locus YLR102C, strain apc9, stronger effect = lower value 1 | locus YLR262C, strain YPT6, stronger effect = lower value 0.928 | locus YLR268W, strain sec22, stronger effect = lower value 0.973 | locus YLR330W, strain CHS5, stronger effect = lower value 1.02 | locus YLR342W, strain FKS1 (second series), stronger effect = lower value 0.983 | locus YLR371W, strain rom2, stronger effect = lower value 1 | locus YLR418C, strain cdc73, stronger effect = lower value 0.941 | locus YML016C, strain PPZ1, stronger effect = lower value 1.02 | locus YML032C, strain rad52, stronger effect = lower value 0.99 | locus YML124C, strain tub3, stronger effect = lower value 0.993 | locus YMR078C, strain ctf18, stronger effect = lower value 0.986 | locus YMR223W, strain ubp8, stronger effect = lower value 0.983 | [3] 1.02 | [4] 1.09 | locus YNL067W, strain RPL9B, stronger effect = lower value 1.01 | [5] 1.03 | locus YNL233W, strain BNI4, stronger effect = lower value 0.948 | locus YNL250W, strain rad50, stronger effect = lower value 0.968 | locus YNL271C, strain bni1, stronger effect = lower value 1 | locus YNL298W, strain CLA4, stronger effect = lower value 0.992 | locus YNL307C, strain MCK1, stronger effect = lower value 0.992 | [6] 1.02 | locus YNR052C, strain pop2, stronger effect = lower value 0.993 | locus YOL006C, strain TOP1, stronger effect = lower value 1.06 | locus YOL012C, strain htz1 0.86 | locus YOL147C, strain pex11, stronger effect = lower value 1.01 | locus YOR061W, strain CKA2, stronger effect = lower value 1.01 | locus YOR069W, strain VPS5, stronger effect = lower value 1.02 | locus YOR136W, strain idh2, stronger effect = lower value 0.997 | locus YOR144C, strain elg1, stronger effect = lower value 0.999 | locus YOR184W, strain ser1, stronger effect = lower value 0.982 | locus YOR316C, strain cot1, stronger effect = lower value 1 | locus YPR119W, strain clb2, stronger effect = lower value 0.985 | locus YPR141C, strain kar3, stronger effect = lower value 1.01 | locus YPR163C, strain tif3, stronger effect = lower value 0.994 | locus YPR167C, strain met16, stronger effect = lower value 0.998 | strain wtn01, stronger effect = lower value 0.996

O=C(O)CCC(=O)N1CCCC1C(=O)O (centres undefined)
inactive: locus YAL040C, strain CLN3, stronger effect = lower value 1.03 | locus YCL061C, strain MRC1 (second series), stronger effect = lower value 1 | [1] 0.998 | locus YDR363W, strain ESC2, stronger effect = lower value 1.02 | locus YER002W, strain NOP16, stronger effect = lower value 1.01 | locus YGR078C, strain PAC10, stronger effect = lower value 0.979 | [2] 1.03 | [3] 1.01 | [4] 0.972 | [5] 0.999 | locus YNL153C, strain GIM3, stronger effect = lower value 1.24 | locus YNL175C, strain NOP13, stronger effect = lower value 0.991 | locus YNL197C, strain WHI3, stronger effect = lower value 0.993 | locus YNL224C, strain SQS1, stronger effect = lower value 0.992 | [6] 1.02 | locus YOR083W, strain WHI5 (second series), stronger effect = lower value 0.989

— PubChem BioAssay AID1159580 (chemical genetic matrix, 2015)
